We go through 7 compounds from PubChem BioAssay (NCATS).

Results filed as inconclusive are left out. The source made the active and inactive calls. Unless noted, the call rests on the fitted dose curve; in most records, active means well fitted curve in the direction sought with a large enough effect; inconclusive means small, poorly fitted or top-dose-only effect, or another doubt; inactive means no such curve, though single readings can be large; an effect the other way counts as inactive or inconclusive.

The target in assay [1] is Transient receptor potential cation channel subfamily V member 1 (Homo sapiens) (UniProt Q8NER1). The assay is described as follows: HTS Assay for Compounds that Act as Enhancers of the Vanilloid Receptor 1 (AID 488979). Further: 0% is about no effect. The essentials: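 TRPV1 cells loaded with Fluo-8 calcium dye; compound added and Ca2+ signal (ex 480/em 520 nm) followed 3 min, then capsaicin at EC20 added and read 2 more min to detect enhancement.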

For assay [2], the target named is D(1A) dopamine receptor (Homo sapiens) (UniProt P21728). In words: HTS Assay for Allosteric Agonists of the Human D1 Dopamine Receptor: Primary Screen for Agonists (AID 488981). Further: 0% is about no effect. The method in brief:
(§1)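 Tetracycline-induced HEK293 Trex D1 cells with forced coupling to calcium, loaded with no-wash calcium dye; kinetic fluorescence read 180 s after compound addition for agonism, then a further 180 s after an EC20 dopamine challenge for potentiation.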

Assay [3] has the same target. The assay is described as follows: HTS Assay for Allosteric Agonists of the Human D1 Dopamine Receptor: Primary Screen for Potentiators (AID 488982). Further: 0% is about no effect. The essentials:
as §1

The target is the same in assay [4]. In words: HTS Assay for Allosteric Agonists of the Human D1 Dopamine Receptor: Primary Screen for Antagonists (AID 488983).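 Further: calcium flux response to an EC80 dopamine challenge measured with no-wash dye; on the % scale 0 is the no-effect control and ±100 the full control effect; nearly all actives have a fitted effect of over 65% in size.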 The method in brief: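 Tetracycline-induced HEK293 T-REx cells expressing force-coupled D1 were plated overnight at 30 C, dye-loaded for calcium, and read kinetically. Compounds were pinned in, then an EC80 dopamine challenge followed after 180 s to reveal antagonism.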

Assay [5] in a line: Validation screen for small molecules that induce genotoxicity in human embryonic kidney (HEK293T) cells expressing luciferase-tagged ELG1 (AID 493106). Further: 0% is about no effect. The method in brief:
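HEK293T cells expressing luciferase-tagged ELG1 were exposed to compound or DMSO vehicle for 16 hr at 37 °C, 5% CO2. Genotoxic stress raises ELG1 levels, so increased luciferase signal after ONE-Glo addition and 30 min at room temperature marks hits.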

Assay [6] deals with ATPase family AAA domain-containing protein 5 (Homo sapiens) (UniProt Q96QE3). In words: Validation screen for small molecules that inhibit ELG1-dependent DNA repair in human embryonic kidney (HEK293T) cells expressing luciferase-tagged ELG1 (AID 493107).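 Further: cells co-treated with the DNA-damaging agent 5-fluorouridine alongside compound; series mostly up to about 46 µM; on the % scale 0 is the no-effect control and ±100 the full control effect; inhibitors lower the ELG1-luciferase luminescence signal; nearly all actives have a fitted effect of over 70% in size.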 The essentials: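 HEK293T cells expressing luciferase-tagged ELG1 were co-treated with 5-fluorouridine and compound or DMSO for 16 hr at 37 °C, 5% CO2. Luciferase activity was then read with ONE-Glo after 30 min at room temperature; suppressed signal indicates blocked ELG1 function.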

Assay [7] addresses Thyrotropin-releasing hormone receptor (Homo sapiens) (UniProt P34981). In words: qHTS for Small Molecule Agonists and Allosteric Enhancers of Human TRH Receptor: Validation Screen for Agonists (AID 493127;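 active means calcium activation more than 3 SD above the typical response in the agonist read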;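 further: intracellular calcium rise by fluo-8 fluorescence before TRH EC20 addition; 0% is about no effect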). The note with it: TRH receptor agonist cell assay; at 2 µM; stronger effect = higher value. The essentials:
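TRHR-expressing cells were plated overnight in serum-containing medium, then loaded with fluo-8 calcium dye at room temperature for 30 min–1.5 h. After a 10 s baseline, compound was pin-transferred and calcium fluorescence (ex 480/em 530) read kinetically for agonist response.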
(In general: In qHTS, concentration-response curves come from the screen itself.)

A short description of assay [8]: Nrf2 qHTS screen for inhibitors: Validation (AID 493153; active means well fitted inhibition curve with a large enough effect in the main read-out, with a control signal flat, not every such curve was filed as active). The note with it: Potency: luciferase luminescence; viability change: measured here: cytotoxicity max response. The essentials: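 A549 cells carrying an ARE-driven firefly luciferase reporter, in 5% FBS OPTI-MEM, were treated with compounds in concentration-response for 18-24 h at 37°C. Viability was read by CellTiter-Fluor fluorescence, then Nrf2 activity by luciferase luminescence.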

Assay [9] in a line: qHTS for Inhibitors of Cell Surface uPA Generation: Validation Assay (AID 493164).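 Further: RAW 264.7 macrophage cells exposed to compound for 18 h; 0% is about no effect.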 The method in brief:
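RAW 264.7, 4000 cells/well, o/n plating; cpd 7-pt 1:5 dilution 2.45 nM–38.3 uM final; 18 h, 37 C/5% CO2; ATP-Lite, 5 s luminescence exposure.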

Assay [10] has as its target Galactokinase (Homo sapiens) (UniProt P51570). In words: qHTS Validation Assay for Inhibitors of Human Galactokinase (GALK) (AID 493189). Further: 0% is about no effect. The essentials: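 5 nM GALK / 100 uM galactose / 35 uM ATP, 20 mM HEPES pH8.0, 5 mM MgCl2, 60 mM NaCl, 1 mM DTT, 0.01% BSA (final). RT 1 h; Kinase-Glo Plus luminescence.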
Assay [11] can be described thus: Validation screen for small molecules that induce DNA re-replication in SW480 colon adenocarcinoma cells (AID 504364). Further: 0% is about no effect. The essentials: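 SW480 cells seeded at 250 per well were exposed to compound or DMSO for 48 hr at 37 C, 5% CO2, then stained with Hoechst for 40 min. DNA content per nucleus was imaged (405 nm ex, 500-530 nm em).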
In assay [12] the target is Peptidyl-prolyl cis-trans isomerase NIMA-interacting 1 (Homo sapiens) (UniProt Q13526). In words: qHTS Validation Assay to Find Inhibitors of Pin1 (AID 504536; active means well fitted inhibition curve with a large enough effect in the polarisation, with a control signal flat, not every such curve was filed as active; the % refers to the polarisation; further: potency means the concentration at half of the fitted maximal effect). The method in brief: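 Fluorescence polarization competition: compounds (titration) displace HiFluor-488-labeled Pin1-1b peptide from Pin1 (0.3 uM final) in pH 7.5 HEPES buffer with DTT, 10 min at room temperature; %Activity normalized to no-enzyme wells, curves fitted.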

For assay [13], the target named is Phosphoglycerate kinase, glycosomal (Trypanosoma brucei brucei) (UniProt P07378). The assay is described as follows: qHTS Validation Assay to Find Inhibitors of Phosphoglycerate Kinase (AID 504547).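 Further: control wells lack PGK and mark full inhibition.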 The essentials: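 PGK activity was coupled to GAPDH (100nM final), which generates the unstable substrate 1,3-bisphosphoglycerate in-well. Reactions ran 60 minutes at room temperature in 100mM TEA pH 7.6, 5mM MgCl2, 0.01% Tween-20, then Kinase-Glo Plus luminescence was read.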

In assay [14] the target is phosphoglycerate mutase (Leishmania major) (UniProt Q4Q090). The assay is described as follows: qHTS Validation Assay to Find Inhibitors of Phosphoglycerate Mutase (AID 504548). Further: series mostly up to about 58 µM; on the % scale 0 is the no-effect control and ±100 the full control effect. To be noted: Potency: inhibition qHTS. The method in brief: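 Luminescent end-point read-out via Kinase-GloPlus after a 10-minute development. Reaction: 1.25nM Leishmania major PGAM with substrate and compound, 45 minutes at room temperature in TEA buffer (pH 7.6) with MgCl2 and Tween-20.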

Assay [15] addresses Ubiquitin carboxyl-terminal hydrolase 1 (Homo sapiens) (UniProt O94782). In words: Inhibitors of USP1/UAF1: Pilot qHTS (AID 504865). Further: nearly all actives have a fitted effect of over 35% in size. Further: potency means the concentration at half of the fitted maximal effect. The essentials: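 In 50mM HEPES pH 7.8 containing 0.5mM EDTA, 1mM TCEP, 0.1 mg/ml BSA and 0.01% Tween-20, 1nM USP1/UAF1 is exposed to compound for 15 min, then Ub-Rho (150nM final) is added and fluorescence is read over time.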
A short description of assay [16]: qHTS for Inhibitors of ATXN expression: Validation of Cytotoxic Assay (AID 588349). Further: potency means the concentration at half of the fitted maximal effect. The method in brief:
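HEK293 cells were dosed with titrated compounds for 72 hr at 37 degrees C. Viability was read by CellTiter Glo luminescence, with intracellular ATP as the marker of cell survival.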

Assay [17] can be described thus: qHTS for Inhibitors of ATXN expression: Validation (AID 588378). Further: nearly all actives have a fitted effect of over 75% in size. Further: potency means the concentration at half of the fitted maximal effect. The essentials:
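Compounds were pinned onto attached HEK293 cells carrying an ATXN2-firefly luciferase construct and incubated 24 hrs at 37 degrees C. Each well then received a fluorescent viability reagent followed by luciferase substrate for end-point luminescence.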

The target in assay [18] is Thyrotropin receptor (Homo sapiens) (UniProt P16473). The assay is described as follows: qHTS Assay for Antagonists of the Thyroid Stimulating Hormone Receptor (AID 488980). Further: series mostly up to about 58 µM; 0% is about no effect. The method in brief:
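Readout is cAMP by HTRF competition between cellular cAMP and cAMP-d2 for a cryptate-labelled antibody. Antagonism was assessed in TSHR-transfected HEK293 cells stimulated with 4 nM TSH (EC80, final) in the presence of RO 20-1724.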

Sequence of Ubiquitin carboxyl-terminal hydrolase 1 (Homo sapiens) (O94782 whole entry, looked up): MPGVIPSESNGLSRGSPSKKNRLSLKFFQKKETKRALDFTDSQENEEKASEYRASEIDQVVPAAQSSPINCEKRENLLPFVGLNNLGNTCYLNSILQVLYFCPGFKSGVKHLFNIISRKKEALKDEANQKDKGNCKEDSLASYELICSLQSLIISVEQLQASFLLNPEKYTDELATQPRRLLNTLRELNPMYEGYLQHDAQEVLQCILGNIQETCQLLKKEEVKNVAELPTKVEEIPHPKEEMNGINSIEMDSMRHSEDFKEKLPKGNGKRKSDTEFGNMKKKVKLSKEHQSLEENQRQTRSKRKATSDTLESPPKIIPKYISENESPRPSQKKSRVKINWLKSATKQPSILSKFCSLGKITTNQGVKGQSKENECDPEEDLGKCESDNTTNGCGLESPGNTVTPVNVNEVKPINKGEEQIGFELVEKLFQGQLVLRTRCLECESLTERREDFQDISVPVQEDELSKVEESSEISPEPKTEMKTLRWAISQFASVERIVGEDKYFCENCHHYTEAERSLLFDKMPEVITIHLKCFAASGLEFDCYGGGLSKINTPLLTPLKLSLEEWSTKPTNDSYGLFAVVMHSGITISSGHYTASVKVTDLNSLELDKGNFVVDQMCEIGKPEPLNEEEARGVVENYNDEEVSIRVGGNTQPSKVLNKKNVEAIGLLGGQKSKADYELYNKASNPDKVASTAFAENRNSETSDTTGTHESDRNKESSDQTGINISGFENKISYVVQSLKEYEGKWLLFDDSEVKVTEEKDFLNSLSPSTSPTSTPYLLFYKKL
Sequence of D(1A) dopamine receptor (Homo sapiens) (P21728 whole entry, looked up): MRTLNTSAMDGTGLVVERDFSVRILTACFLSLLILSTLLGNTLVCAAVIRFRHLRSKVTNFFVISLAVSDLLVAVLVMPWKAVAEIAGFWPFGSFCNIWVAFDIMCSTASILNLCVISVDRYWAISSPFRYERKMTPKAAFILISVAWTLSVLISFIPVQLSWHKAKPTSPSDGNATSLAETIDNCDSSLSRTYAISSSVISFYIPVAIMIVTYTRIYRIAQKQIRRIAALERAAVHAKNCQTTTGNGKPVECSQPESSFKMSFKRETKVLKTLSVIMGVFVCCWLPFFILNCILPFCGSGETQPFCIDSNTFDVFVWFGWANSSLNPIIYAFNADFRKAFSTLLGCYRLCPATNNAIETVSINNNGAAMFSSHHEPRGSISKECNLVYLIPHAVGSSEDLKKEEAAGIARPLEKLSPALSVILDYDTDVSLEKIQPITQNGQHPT
Sequence of Peptidyl-prolyl cis-trans isomerase NIMA-interacting 1 (Homo sapiens) (Q13526 whole entry, looked up): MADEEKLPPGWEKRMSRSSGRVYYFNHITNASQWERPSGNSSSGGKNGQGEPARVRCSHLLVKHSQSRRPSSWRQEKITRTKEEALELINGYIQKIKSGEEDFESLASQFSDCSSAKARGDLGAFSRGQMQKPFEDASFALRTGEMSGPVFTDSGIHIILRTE
Sequence of phosphoglycerate mutase (Leishmania major) (Q4Q090 1-553): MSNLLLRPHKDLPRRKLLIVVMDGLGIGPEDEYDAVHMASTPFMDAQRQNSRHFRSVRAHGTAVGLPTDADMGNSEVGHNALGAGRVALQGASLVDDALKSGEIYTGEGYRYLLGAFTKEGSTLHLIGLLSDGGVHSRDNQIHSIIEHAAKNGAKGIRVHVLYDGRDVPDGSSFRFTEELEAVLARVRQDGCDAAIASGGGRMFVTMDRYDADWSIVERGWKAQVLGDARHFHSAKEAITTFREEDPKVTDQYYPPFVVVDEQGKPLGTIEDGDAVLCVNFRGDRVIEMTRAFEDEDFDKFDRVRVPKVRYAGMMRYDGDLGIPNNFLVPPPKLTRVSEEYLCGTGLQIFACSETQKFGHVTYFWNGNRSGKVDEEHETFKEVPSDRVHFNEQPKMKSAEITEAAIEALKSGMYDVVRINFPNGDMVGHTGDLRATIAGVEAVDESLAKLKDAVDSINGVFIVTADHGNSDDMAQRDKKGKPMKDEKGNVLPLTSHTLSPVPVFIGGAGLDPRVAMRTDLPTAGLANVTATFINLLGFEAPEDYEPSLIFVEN
Sequence of ATPase family AAA domain-containing protein 5 (Homo sapiens) (Q96QE3 whole entry, looked up, the tested form may be a part): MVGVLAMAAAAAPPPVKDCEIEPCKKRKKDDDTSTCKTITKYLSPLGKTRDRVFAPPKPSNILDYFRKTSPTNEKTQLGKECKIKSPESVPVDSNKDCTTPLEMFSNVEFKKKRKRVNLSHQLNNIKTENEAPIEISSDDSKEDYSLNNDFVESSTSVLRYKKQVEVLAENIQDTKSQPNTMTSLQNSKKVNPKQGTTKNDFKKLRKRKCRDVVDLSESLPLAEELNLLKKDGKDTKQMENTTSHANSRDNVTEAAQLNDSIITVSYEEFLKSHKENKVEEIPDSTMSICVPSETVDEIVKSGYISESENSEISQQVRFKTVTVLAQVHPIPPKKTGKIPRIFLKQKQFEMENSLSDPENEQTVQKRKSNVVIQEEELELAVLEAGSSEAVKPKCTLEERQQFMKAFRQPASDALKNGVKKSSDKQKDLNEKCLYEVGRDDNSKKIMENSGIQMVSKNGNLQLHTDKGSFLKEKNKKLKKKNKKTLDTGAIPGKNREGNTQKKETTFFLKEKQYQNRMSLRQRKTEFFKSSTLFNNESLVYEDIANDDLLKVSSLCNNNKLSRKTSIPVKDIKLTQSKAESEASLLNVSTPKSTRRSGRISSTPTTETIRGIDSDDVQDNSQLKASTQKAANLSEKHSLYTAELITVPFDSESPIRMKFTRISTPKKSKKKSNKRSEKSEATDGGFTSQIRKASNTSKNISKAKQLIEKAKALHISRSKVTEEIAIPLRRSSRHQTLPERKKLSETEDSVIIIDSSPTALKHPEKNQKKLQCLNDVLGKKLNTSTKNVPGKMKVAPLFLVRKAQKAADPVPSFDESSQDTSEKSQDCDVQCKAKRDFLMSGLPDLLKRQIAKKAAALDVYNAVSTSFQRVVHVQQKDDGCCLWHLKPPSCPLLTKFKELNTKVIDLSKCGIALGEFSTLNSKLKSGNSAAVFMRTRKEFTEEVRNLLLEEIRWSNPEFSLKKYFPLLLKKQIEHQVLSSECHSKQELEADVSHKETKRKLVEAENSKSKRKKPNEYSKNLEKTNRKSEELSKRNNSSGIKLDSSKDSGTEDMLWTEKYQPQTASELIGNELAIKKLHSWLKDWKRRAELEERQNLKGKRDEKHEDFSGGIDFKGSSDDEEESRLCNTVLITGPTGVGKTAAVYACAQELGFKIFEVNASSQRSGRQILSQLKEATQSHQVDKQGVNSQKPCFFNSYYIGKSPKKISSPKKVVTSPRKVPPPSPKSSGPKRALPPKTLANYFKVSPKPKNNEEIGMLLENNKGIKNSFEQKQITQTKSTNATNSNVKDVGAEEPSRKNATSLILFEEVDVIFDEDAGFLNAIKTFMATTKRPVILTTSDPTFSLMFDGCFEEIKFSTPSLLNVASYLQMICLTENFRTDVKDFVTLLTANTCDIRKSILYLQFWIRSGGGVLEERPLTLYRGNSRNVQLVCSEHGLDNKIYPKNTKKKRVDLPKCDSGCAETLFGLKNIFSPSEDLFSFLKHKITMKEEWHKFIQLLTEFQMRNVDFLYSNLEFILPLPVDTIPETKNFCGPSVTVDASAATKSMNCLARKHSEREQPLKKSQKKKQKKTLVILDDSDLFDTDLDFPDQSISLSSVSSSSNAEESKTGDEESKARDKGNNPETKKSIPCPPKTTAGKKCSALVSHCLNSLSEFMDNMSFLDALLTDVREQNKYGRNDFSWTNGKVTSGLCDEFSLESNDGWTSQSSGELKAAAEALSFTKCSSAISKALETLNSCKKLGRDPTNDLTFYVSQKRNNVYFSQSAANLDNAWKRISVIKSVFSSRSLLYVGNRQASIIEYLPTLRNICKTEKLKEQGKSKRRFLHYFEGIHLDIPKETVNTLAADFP
Sequence of Phosphoglycerate kinase, glycosomal (Trypanosoma brucei brucei) (P07378 whole entry, looked up): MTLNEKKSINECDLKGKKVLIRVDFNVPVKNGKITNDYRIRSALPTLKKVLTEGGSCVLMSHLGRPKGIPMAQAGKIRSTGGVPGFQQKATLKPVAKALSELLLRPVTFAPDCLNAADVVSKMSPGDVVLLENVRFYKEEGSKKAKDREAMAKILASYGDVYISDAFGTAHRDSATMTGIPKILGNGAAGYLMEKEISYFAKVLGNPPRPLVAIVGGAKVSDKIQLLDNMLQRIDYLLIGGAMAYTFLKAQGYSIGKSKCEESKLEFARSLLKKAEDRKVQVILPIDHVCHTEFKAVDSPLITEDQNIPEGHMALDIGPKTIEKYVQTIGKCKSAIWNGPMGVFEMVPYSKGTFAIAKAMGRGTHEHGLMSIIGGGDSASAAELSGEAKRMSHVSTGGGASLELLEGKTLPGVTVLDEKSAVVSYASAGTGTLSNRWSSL
Sequence of Galactokinase (Homo sapiens) (P51570 whole entry, looked up): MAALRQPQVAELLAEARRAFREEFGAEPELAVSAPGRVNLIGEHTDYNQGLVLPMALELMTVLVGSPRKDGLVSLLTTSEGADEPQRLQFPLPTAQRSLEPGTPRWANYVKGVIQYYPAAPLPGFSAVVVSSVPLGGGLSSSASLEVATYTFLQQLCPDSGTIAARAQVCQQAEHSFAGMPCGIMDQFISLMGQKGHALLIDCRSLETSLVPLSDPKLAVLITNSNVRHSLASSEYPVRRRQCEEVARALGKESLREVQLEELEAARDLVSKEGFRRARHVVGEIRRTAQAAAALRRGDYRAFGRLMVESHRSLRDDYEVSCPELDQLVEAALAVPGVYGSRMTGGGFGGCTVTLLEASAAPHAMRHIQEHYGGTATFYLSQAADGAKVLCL
Sequence of Thyrotropin-releasing hormone receptor (Homo sapiens) (P34981 whole entry, looked up): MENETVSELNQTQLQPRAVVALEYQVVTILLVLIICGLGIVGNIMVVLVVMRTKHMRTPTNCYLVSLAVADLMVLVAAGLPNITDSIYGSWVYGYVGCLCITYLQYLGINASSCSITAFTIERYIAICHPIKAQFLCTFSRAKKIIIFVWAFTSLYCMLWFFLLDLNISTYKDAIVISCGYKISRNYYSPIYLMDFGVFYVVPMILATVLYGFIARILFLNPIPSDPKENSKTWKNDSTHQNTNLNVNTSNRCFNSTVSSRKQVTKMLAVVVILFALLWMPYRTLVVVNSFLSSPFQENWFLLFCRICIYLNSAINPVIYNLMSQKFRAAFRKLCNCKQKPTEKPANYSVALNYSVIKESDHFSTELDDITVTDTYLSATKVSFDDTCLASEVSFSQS

Regarding `OC[C@H]1NC[C@@H](O)[C@@H]1O`, the outcome in assay [1] and in assay [9] was inactive. In addition, the Potency result in assay [2], in assay [3], in assay [4], in assay [5], in [6] and in assay [8] was “inactive” in each case. The Potency result in [10], in assay [11], in [12], in assay [13], in assay [14] and in assay [15] was “inactive” each time. Moreover, the Potency result in assay [16] and in assay [17] was “inactive” each time. Moreover, the activation in [7] was 1.19% (inactive). For the same compound, in assay [8], the viability change came out at 4.02%.

For `CCCCCCCC/C=C\CCCCCCCC(=O)NCCc1ccc(O)c(O)c1`, the call in [18] and in assay [9] was inactive. Also, the Potency result in assay [2], in [4], in assay [10], in assay [11], in assay [12] and in assay [13] was “inactive” throughout. In addition, in assay [14], the Potency result was “inactive”. For the same compound, in assay [7], the activation is 1.94% (inactive). Besides, the Potency in assay [16] was 31.6 µM (active); in assay [17], 20 µM (active).

Regarding `O=c1[nH]c(=S)[nH]c(-c2ccccc2)c1Cc1c(O)ccc2ccccc12`, the Potency result in [2], in assay [4], in [5], in assay [6], in assay [12] and in assay [13] was “inactive” in each case. Also, the Potency entry in assay [14] and in assay [17] was “inactive” throughout.

As to `OC[C@H]1O[C@H](n2cnc3c(N[C@H]4CCC[C@@H]4O)ncnc32)[C@H](O)[C@@H]1O`, the Potency result in [2], in [3], in assay [4], in assay [8], in assay [12] and in assay [13] was “inactive” each time. In addition, the Potency entry in assay [14] and in [15] was “inactive” in each case. Also, the viability change in assay [8] turned out to be 2.15%. Besides, the compound was called inactive in assay [9].

`c1ccc2c(c1)CCC[C@H]2Nc1nc2ccccc2[nH]1`: the Potency result in [2], in assay [3], in [4], in assay [5], in assay [8] and in assay [12] was “inactive” throughout. Besides, the Potency result in [13], in assay [14], in assay [15], in assay [16] and in assay [17] was “inactive” each time. Moreover, in assay [8], the viability change was -8.96%. In addition, in assay [9], the compound was classed as inactive.

For the compound `COc1cc(/C=C(\C#N)C(=O)Nc2nnc(C(F)(F)F)s2)ccc1OCc1ccc(C(F)(F)F)cc1C(F)(F)F`, the Potency entry in assay [2], in assay [3], in assay [4], in assay [5], in assay [6] and in assay [14] was “inactive” each time. For the same compound, the Potency result in assay [16] was “inactive”. Further, in assay [9], the compound was called inactive. Moreover, the figures for the Potency in assay [12] and in assay [15] were 23.9 µM (active) and 50.1 µM (active), respectively.

`Nc1nc2c(nc(Br)n2C2OC3COP(=O)(O)O[C@@H]3C2O)c(=O)[nH]1` (some centres undefined): the Potency entry in [2], in assay [4], in assay [5], in assay [6], in assay [8] and in assay [12] was “inactive” throughout. In addition, the Potency result in assay [13], in [14], in [15], in assay [16] and in assay [17] was “inactive” each time. In addition, the viability change in assay [8] is 2.34%. Further, the compound was classed as inactive in assay [9].
